Measurements taken from PubChem BioAssay AID1745845 (National Center for Advancing Translational Sciences (NCATS), 2022).
The campaign covered roughly 360,000 compounds. About 2,600 (0.72%) were called active. Inconclusive results (about 5%) are left out. The call rests on the fitted dose curve; in most records, active means well fitted inhibition curve with a large enough effect; inconclusive means small, poorly fitted or top-dose-only effect; inactive means no such curve, though single readings can be large or run the other way. Many of the other results were omitted from the sample, so actives are more common in it than they were.

Assay: Primary qHTS for Inhibitors of ATXN expression; further: nearly all actives have a fitted effect of over 55% in size
Conditions: HEK-293 ATXN2-luciferase reporter, luminescence, 24 h; series mostly up to 57 µM; activity change, negative = inhibition: at the top concentration
Text: University of Utah School of Medicine, Salt Lake City, Utah
Spinocerebellar ataxia type 2 (SCA2) is a multisystem neurodegenerative disease caused by a dominantly acting mutation leading to expansion of a polyQ domain in the ataxin-2 protein (ATXN2). SCA2 patients develop progressive ataxia and later lose function in other neuronal systems. Prominent parkinsonian signs develop in some patients. Like many neurodegenerative disorders, no symptomatic or disease-modifying treatments are known.
The primary objective of the proposed research is to identify compounds inhibiting ATXN2 expression and to test them for efficacy in SCA2 mouse models. We have developed a cell-based assay paired with an in vivo mouse model using identical luciferase expression constructs. This approach takes advantage of an ATXN2-luciferase transgene, with the luciferase gene flanked by the upstream and downstream portions of the ATXN2 gene. Here we describe a 5-7 dose quantitative high thoroughput screen (qHTS) for compounds lowering ATXN2 expression. We screened the NIH Molecular Libraries Small Molecule Repository (MLSMR) and NCGC's mechanistically annotated (MIPE) and drug repurposing (NPC) collections of compounds for lowering expression of an ATXN2-luciferase reporter in HEK-293 cells. The assay is a multiplexed cell viability assay to ensure target reduction in the absence of cytotoxicity. Secondary qHTS assays included a CMV-luciferase reporter expressed in HEK-293 cells as well as a biochemical assay using recombinant luciferase to detect inhibitors of the reporter enzyme. Compounds that inhibit ATXN2 expression but is not cytotoxic were selected for confirmatory and secondary screens.
PROTOCOL TABLE (as described by Inglese J, Shamu CE and Guy RK. 2007)
SEQUENCE No. (e.g., 1, 2, 3, etc.); […] (e.g., Cells, Incubation, Reagent, etc.); VALUE; DESCRIPTION.
1; Cells; 4 uL; white, solid bottom, 1536-well Greiner assay plate.
2; Incubation; 2 hr; 37 degree C in 5% humidified CO2.
3; Compounds; 23 nL; Kalypsis pintool (Wako USA) equipped with a 1536-well pin head.
4; Incubation; 24 hr; 37 degree C in 5% humidified CO2.
5; Reagent; 1 uL; Gly-Phe-7-Amino-4-trifluoromethylcoumarin.
6; Incubation; 30 min; 37 degree C in 5% humidified CO2.
7; Detection; Fluorescence; ViewLux plate reader (PerkinElmer).
8; Reagent; 3 uL; SteadyGlo luciferase solution (Promega).
9; Incubation; 5 min; room temperature.
10; Detection; Luminescence; ViewLux plate reader (PerkinElmer).
NOTES (numbers refer to Sequence numbers above)
1. S2 cells expressing ATXN2-luciferase reporter were suspended in phenol-red free DMEM and dispensed in assay plates using a Multidrop Combi dispenser (Thermo Fisher Scientific).
2. Assay plates were incubated. Evaporation was prevented by covering assay plates with metal lids containing holes to allow gas diffusion.
3. Compounds were added in a dose response manner with the final concentrations of 57, 11.4, 2.28, 0.46, 0.091, 0.018, 0.0037 uM. Vehicle-only plates, with DMSO being pin-transferred to columns 5-48, were inserted uniformly at the beginning and the end of each library to monitor and record any shifts in assay performance.
5. 125 uM Gly-Phe-7-Amino-4-trifluoromethylcoumarin (MP Biomedicals) working concentration was used at a final concentration of 25 uM.
7. To assess cell viability; the assay plates were read using the ViewLux high-throughput CCD imager (PerkinElmer), wherein single end-point fluorescence measurement was acquired (excitation 405/10; emission 540/25 nm).
8. Detection reagent SteadyGlo Luciferase (Promega) was added to the assay plate.
10. Luminescence is then measured on the ViewLux imager equipped with a clear emission filter using a 2 sec exposure. All screening operations were performed on a fully integrated robotic system (Kalypsys) containing one RX-130 and two RX-90 anthropomorphic robotic arms (Staubli).
[…]
On the % scale 0 is the no-effect control and ±100 the full control effect; potency means the concentration at half of the fitted maximal effect.

Activity change, negative = inhibition, inactive:
Cc1ccc(S(=O)(=O)N2CCC(C(=O)Nc3cc(C)ccc3C)CC2)cc1 -3.58%
CCOC(=O)c1cccc(NC(=O)c2cc(CN3CCCC3)on2)c1 9.88%
CC(C)c1ccc(NC(=O)c2ccc(Cn3nc(N4CCN(c5ccccc5)CC4)ccc3=O)o2)cc1 0.267%
N=C1C(c2nc3ccccc3s2)=C(O)CN1NC(=O)c1ccc([N+](=O)[O-])cc1 -35.5%
Cc1c(Cl)cccc1NC(=O)C(=O)NCCc1csc2nc(-c3ccccc3F)nn12 -5.63%
COc1ccc(-n2nc3c(N4CCC(C(=O)NCc5ccccc5)CC4)nnc(C)c3c2C)cc1 -22.4%
CCc1ccc(C=C2SC(=S)NC2=O)cc1 46.5%
COc1ccc(CNC(=O)CSc2nc3ccccc3nc2Cc2ccccc2)cc1 6.56%
CC(C(C)N1CC(=O)NC(=O)C1)N1CC(=O)NC(=O)C1 (stereo not given) -9.63%
COCC(C)NS(=O)(=O)c1ccc(N2CCCCS2(=O)=O)cc1 (stereo not given) -1%
O=C(NCc1ccc(F)cc1)c1ccc2nc(N3CCCCC3)sc2c1 8.82%
CN(C)CCNC(=O)Nc1cccc(Cl)c1Cl 1.81%
COC(=O)c1ccccc1NC(=O)c1cc(-c2ccccc2O)no1 -7.07%
COC(=O)c1ccc2c(c1)N(CC(=O)Nc1ccc(C)c(C)c1)C(=O)c1ccccc1S2 8.78%
O=C(Nc1ccccn1)C1CCN(S(=O)(=O)c2ccccc2)CC1 30.1%
CCC(=O)Nc1nnc(S(=O)(=O)N2CCCc3ccccc32)s1 6.98%
COc1ccc(Cn2ccc3nc(C)c(C(=O)Nc4ccc(C)c(F)c4)cc3c2=O)cc1 0.351%
Cc1nc2c(OCc3ccc(Cl)cc3Cl)cccn2c1N(C)CC1CC1 -0.165%
COc1ccc(OC)c(NC(=O)/C=C/c2ccc(C)o2)c1 4.77%
COC(=O)c1c(NC(=O)CCCOc2ccccc2)sc2c1CCC(C)C2 (stereo not given) 1.43%
CCOc1cc2ccccc2cc1C(=O)Nc1ccccn1 6.94%
CC(C)C[C@H]1CNC(=O)C(=O)N1C[C@H]1CCCN1C[C@H](Cc1ccc(O)cc1)N1C[C@H](CC(C)C)N(CC2CCCCCC2)C(=O)C1=O -4.69%
Cc1ccc(S(=O)(=O)c2nnn3c2nc(N2CCN(c4ccccc4F)CC2)c2cc(Cl)ccc23)cc1C 4.45%
COC(=O)c1cc(Cl)c(NC(C)=O)cc1OC 16.7%
Cc1ccc(NC(=O)C(Cc2ccccc2)NS(=O)(=O)c2ccc3c(c2)oc(=O)n3C)cc1C (stereo not given) 11.9%
O=C(NC(=O)c1ccccc1)Nc1ccccc1O -7.29%
O=C(O)CSc1c2c(nc3cc(C(=O)Nc4cccc(C(F)(F)F)c4)ccc13)CCCC2 1.19%
Fc1ccc(-n2ncc3c(Nc4ccc(Oc5ccccc5)cc4)ncnc32)cc1 17.8%
COc1ccc(NC(=O)Cn2c(=O)cc(C)c3c(C)nn(-c4cccc(Cl)c4C)c32)cc1OC 5.2%
Cc1cc(C(C)(C)C)cc(C)c1N -8.09%
COC(=O)c1c(NC(=O)C(C)Oc2ccc(Cl)c(C)c2)sc(C)c1C (stereo not given) 5.21%
CCOc1cc(C2C(C(=O)Nc3ccc(OC)cc3)=C(C)Nc3nc(SC)nn32)ccc1O (stereo not given) 0%
COc1ccc(C2CC(c3ccc([N+](=O)[O-])cc3)=NN2C(C)=O)cc1 (stereo not given) 36.4%
C=CCn1c(COc2cccc3cccnc23)nnc1SCC(=O)OC 9.7%
Cc1cc(Br)ccc1NC(=O)Cn1cnc2sc(C)c(S(=O)(=O)N3CCN(C)CC3)c2c1=O 12.6%
Cc1cccc(-n2c(=O)c3c(c4cc(C)ccc4n3C)n(CC(=O)Nc3ccccc3Cl)c2=O)c1 15.8%
CN(CC(=O)Nc1ccccc1F)S(=O)(=O)c1ccc2c(c1)c(=O)n(C)c(=O)n2C 1.48%
Cc1nnc(N2CCCC(C(=O)NCCN(C)C)C2)c2nn(-c3ccccc3)c(C)c12 (stereo not given) -23.9%
CCCCCc1c(-c2ccc(OC)c(OC)c2)ncn1CCc1ccccc1OC -19.7%
Cc1cc2nc(NC(=O)c3ccc(S(=O)(=O)N4CCOCC4)cc3)sc2cc1C 0.447%
COc1ccc(C2CC(c3ccccc3)=NN2C(=O)COC(=O)COc2ccccc2)cc1 (stereo not given) 11.8%

Potency, active:
CCOC(=O)/C(=C\c1ccc([N+](=O)[O-])cc1)C(=O)c1cc(C(C)=O)c(Nc2ccccc2)s1 8.91 µM
CN1CCC[C@@H]1CCO[C@](C)(c1ccccc1)c1ccc(Cl)cc1 25.1 µM
O=c1oc2ccccc2cc1-c1cn(-c2ccccc2)c(=S)[nH]1 8.91 µM
CC1CC(C)(C)n2c(O)c(N=NC(N)=S)c3cccc1c32 (stereo not given) 28.2 µM
O=C(N/N=C/c1ccccc1O)/C(=C/c1ccccc1)CCO 3.55 µM
Cc1nnc(N2CCC(C(=O)Nc3ccc(F)cc3)CC2)c2nn(-c3ccc(Cl)cc3)c(C)c12 25.1 µM
O=C(NC(Nc1nc2ccc([N+](=O)[O-])cc2s1)(C(F)(F)F)C(F)(F)F)c1ccccc1 0.891 µM
CC(C)(C)c1cc(C(=O)NN)n(Cc2ccc(Cl)cc2Cl)n1 12.6 µM
CCCCC[C@H](C)N1C[C@@H](COCc2ccccc2)Oc2cc(N3CC[C@@H](N(C)C)C3)ccc2S1(=O)=O 31.6 µM
